{
  "source": "PubChem BioAssay (EPA / NIEHS)",
  "note": "Records with an inconclusive call do not appear. Where a structure was tested more than once in an assay, its records may differ in their call. Activity calls are given as the source filed them. Rule for the calls: active = hit-call score of the fitted dose curve at least 0.9, where 1 is the maximum; inconclusive = response in the unintended direction; inactive = score below 0.9.",
  "data": [
    {"assay": "TOX21_p53_BLA_p2_viability: Viability Assessment in the Tox21 HCT-116 p53 Agonism Beta-lactamase Assay, Phase 2 (AID 2283591);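 note: compound exposure lasted 16 h at 37 °C; actives lower the ATP signal meaning cytotoxicity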", "excerpt": "TOX21_p53_BLA_p2 is a cell-based, single-readout assay that uses HCT116, a human intestinal cell line, […] in a 1536-well plate.TOX21_p53_BLA_p2_viability is an assay readout measuring cellular ATP content and detected with CellTiter-Glo Luciferase-coupled ATP quantitation.TOX21_p53_BLA_p2_viability used a type of viability reporter where loss-of-signal activity can be used to understand changes in the cell viability. Furthermore, this assay endpoint can be referred to as a secondary readout, because this assay has produced multiple assay endpoints where this one serves a viability function. To generalize the intended target to other relatable targets, this assay endpoint is annotated to the cell cycle intended target family, where the subfamily is cytotoxicity.\nThawing Method: Place 14 mL of pre-warmed thaw medium into a 15 mL of conical tub. Remove the vial of cells to be thawed from liquid nitrogen and thaw rapidly by placing at 37C in a water bath with gentle agitation for 1-2 minutes. Decontaminate the vial by wiping with 70% ethanol before opening in a biological safety cabinet. Transfer the vial contents drop-wise into 14 mL of thaw medium in a sterile 15-mL conical tub. Centrifuge cells at 900 rpm for 4 minutes and resuspend in thaw medium. Transfer contents to the T75 tissue culture flask containing Thaw Medium and place flask in a humidified 37C/5% CO2 incubator. Switch to growth medium at first passage.Propagation Method: Aspirate medium, rinse once in DPBS, add 0.25% Trypsin/EDTA and swirl to coat the cell evenly. Add an equal volume of Growth Medium to inactivate Trypsin after 2-3 minutes incubation at 37C. Centrifuge cells at 900 rpm for 4 minutes and resuspend in growth medium. Cell should be passage or fed at least twice a week.Assay Protocol: Harvest cells from culture in growth medium and resuspend in assay medium. 2.2 Dispense 4000 cells/5 uL/well into 1536-well black/clear bottom plates using a Multidrop dispenser. After the cells were incubated at 37C for 5 hours, 23 nL of compounds dissolved in DMSO were transferred to the assay plate by a PinTool resulting in a 217-fold dilution. Incubate the plates for 16 hours at 37C, 5% CO2. Add 1 uL of 6X LiveBLAzer FRET B/G (CCF4-AM) Substrate Mixture to each well using a BioRAPTR dispenser and incubate the plates at room temperature for 2 hours. Measure fluorescence intensity at 460 and 530 nm emission and 405 nm excitation by an Envision detector. Data is expressed as the ratio of 460nm/530nm emissions. Add 4 uL of Cell-titer Glo to each well using BioRAPTR and incubate the plates at room temperature for […]. For cell viability readout that measures cytotoxicity, 4 ul/well of CellTiter-Glo reagent was added into the assay plates using a Flying Reagent Dispenser. After 30 min incubation at room temperature, the luminescence intensity in the plates was measured using a ViewLux plate reader.", "values": [
      {"smiles": "CC(=O)CCC=C(C)C", "outcome": "inactive"},
      {"smiles": "C=C[C@@]1(C)CC(=O)[C@]2(O)[C@@]3(C)[C@@H](O)CCC(C)(C)[C@@H]3[C@H](O)[C@H](OC(C)=O)[C@@]2(C)O1", "outcome": "inactive"},
      {"smiles": "C=C(C)OC(C)=O", "outcome": "inactive"},
      {"smiles": "N#Cc1ccc(C2CCCc3cncn32)cc1", "note": "(stereo not given)", "outcome": "inactive"},
      {"smiles": "Cc1cccc(C(C)(C)C)c1O", "outcome": "inactive"},
      {"smiles": "CC(=O)OC1CCCCC1C(C)(C)C", "note": "(stereo not given)", "outcome": "inactive"},
      {"smiles": "CCCCC/C=C\\C/C=C\\CCCCCCCC(=O)O", "AC50": "41.5 µM (active)", "outcome": "inactive"},
      {"smiles": "O=C(O)c1cc(O)c2ccccc2c1O", "outcome": "inactive"},
      {"smiles": "O=C1CCCCCCCCCCCN1", "outcome": "inactive"},
      {"smiles": "CC(=O)OCCc1ccccc1", "outcome": "inactive"},
      {"smiles": "C=CC(=O)OCCCCCCOC(=O)C=C", "outcome": "inactive"},
      {"smiles": "O=C(Nc1ccccc1)c1cc(Cl)ccc1O", "AC50": "12.9 µM (active)"},
      {"smiles": "CCCCCCCCCCCC(=O)OCC", "outcome": "inactive"},
      {"smiles": "O=C(OCc1ccccc1)c1ccc(O)cc1", "outcome": "inactive"},
      {"smiles": "Fc1ccc(Br)cc1", "outcome": "inactive"},
      {"smiles": "CCCCNC(=S)NCCCC", "outcome": "inactive"},
      {"smiles": "c1ccc(Nc2cccc3ccccc23)cc1", "outcome": "inactive", "AC50": "71.1 µM (active)"},
      {"smiles": "CC(C)(C)C1CCC(=O)CC1", "outcome": "inactive"},
      {"smiles": "CC(Cl)COP(=O)(OCC(C)Cl)OCC(C)Cl", "note": "(stereo not given)", "outcome": "inactive"},
      {"smiles": "CC(C)(C)NC(=O)[C@H]1CC[C@H]2[C@@H]3CC[C@H]4NC(=O)C=C[C@]4(C)[C@H]3CC[C@]12C", "outcome": "inactive"},
      {"smiles": "c1ccc2c(c1)[nH]c1ccccc12", "outcome": "inactive"},
      {"smiles": "CC(=O)c1ccc(S(=O)(=O)NC(=O)NC2CCCCC2)cc1", "outcome": "inactive"},
      {"smiles": "CC1(C)[C@@H]2CC[C@@]1(C)C(=O)C2", "outcome": "inactive"},
      {"smiles": "Oc1ccc(-c2ccccc2)c(Cl)c1", "outcome": "inactive"},
      {"smiles": "CCOC(=O)/C=C\\C(=O)OCC", "outcome": "inactive"},
      {"smiles": "COc1ccc(C(=O)/C(Br)=C\\C(=O)O)cc1", "AC50": "86.2 µM (active)", "outcome": "inactive"},
      {"smiles": "CCCCCCOc1ccc(N)cc1", "outcome": "inactive"},
      {"smiles": "CC1=C(O)C(=O)C(C)O1", "note": "(stereo not given)", "outcome": "inactive"},
      {"smiles": "CN(C)c1ccc2nc3ccc(=[N+](C)C)cc-3sc2c1", "outcome": "inactive"},
      {"smiles": "CCc1occc(=O)c1O", "outcome": "inactive"},
      {"smiles": "CC/C=C\\CCOC(=O)c1ccccc1O", "outcome": "inactive"},
      {"smiles": "Cc1cc(C)n(CO)n1", "outcome": "inactive"},
      {"smiles": "CC(C)c1ccc(O)c(C(C)C)c1", "outcome": "inactive"},
      {"smiles": "CCCCOCCOC(=O)COc1ccc(Cl)cc1Cl", "outcome": "inactive"},
      {"smiles": "Oc1ccc(/C=C/c2cc(O)cc(O)c2)cc1", "outcome": "inactive"},
      {"smiles": "CC1C(C)(C)C2=C(C(=O)CCC2)C1(C)C", "note": "(stereo not given)", "outcome": "inactive"},
      {"smiles": "COCC(=O)O", "outcome": "inactive"}
    ]}
  ]
}
